# Assay results published in PubChem BioAssay AID2283123 (EPA ToxCast).
# Inconclusive results are not listed. The source made the active and inactive calls. The calls were made as follows: active = hit-call score of the fitted dose curve at least 0.9, where 1 is the maximum; inconclusive = response in the unintended direction; inactive = score below 0.9.
# Target: rat CYP2E1, Cyp2e1 (gene 25086) (UniProt P05182)
# Assay: NVS_ADME_rCYP2E1: NovaScreen (NVS) CYP450-related Enzyme Activity (ADME) Assay for rat CYP2E1
# Experimental: NVS_ADME_rCYP2E1 is a biochemical, single-readout assay that uses extracted gene-proteins in a cell-free assay. Measurements were taken 1 hour after chemical dosing in a 96-well plate.NVS_ADME_rCYP2E1 is one of one assay component(s) measured or calculated from the NVS_ADME_rCYP2E1 assay. It is designed to make measurements of enzyme activity, a form of enzyme reporter, as detected with fluorescence intensity signals by Fluorescence technology.Data from the assay component NVS_ADME_rCYP2E1 was analyzed into 1 assay endpoint. This assay endpoint, NVS_ADME_rCYP2E1, was analyzed in the positive analysis fitting direction relative to Acetonitrile as the negative control and baseline of activity. Using a type of enzyme reporter, loss-of-signal activity can be used to understand changes in the enzymatic activity as they relate to the gene Cyp2e1. Furthermore, this assay endpoint can be referred to as a primary readout, because this assay has produced multiple assay endpoints where this one serves a enzymatic activity function. To generalize the intended target to other relatable targets, this assay endpoint is annotated to the cyp intended target family, where the subfamily is xenobiotic metabolism.
# Binding assays used specific radioligands (tritiated, iodinated) with non-radioactive competitive displacement ligands in agonist or antagonist protocols (as indicated) and various reference compounds and inhibitors to titrate specific binding to receptors and transporters. Most enzyme assays (CYPs, kinases, phosphatases, proteases, HDACs) used recombinant protein and specific substrates (fluorescence mostly, some colorimetric and radioactive) and inhibitors, followed by a biochemical separation of substrate and product. All assays for the biochemical HTS were initially run in duplicate at a single concentration (10 uM for CYP450 assays and 25 uM for all others). Assay-chemical combinations meeting a pre-defined threshold (e.g., 30% inhibition and other criteria defined below) were then run in singleton concentration-response format with maximum concentration of 20 uM for CYPs and 50 uM for all others. Each assay was run with positive and negative controls, and concurrent controls on every plate. The follow-up (secondary) screen tested active chemical-pairs in concentration series, as well as a few additional assays not tested in the primary screen, some selected negative inactives, and several cases re-run in the concentration series for confirmatory purposes.
# Chain of rat CYP2E1, Cyp2e1 (gene 25086) (P05182 whole entry, looked up): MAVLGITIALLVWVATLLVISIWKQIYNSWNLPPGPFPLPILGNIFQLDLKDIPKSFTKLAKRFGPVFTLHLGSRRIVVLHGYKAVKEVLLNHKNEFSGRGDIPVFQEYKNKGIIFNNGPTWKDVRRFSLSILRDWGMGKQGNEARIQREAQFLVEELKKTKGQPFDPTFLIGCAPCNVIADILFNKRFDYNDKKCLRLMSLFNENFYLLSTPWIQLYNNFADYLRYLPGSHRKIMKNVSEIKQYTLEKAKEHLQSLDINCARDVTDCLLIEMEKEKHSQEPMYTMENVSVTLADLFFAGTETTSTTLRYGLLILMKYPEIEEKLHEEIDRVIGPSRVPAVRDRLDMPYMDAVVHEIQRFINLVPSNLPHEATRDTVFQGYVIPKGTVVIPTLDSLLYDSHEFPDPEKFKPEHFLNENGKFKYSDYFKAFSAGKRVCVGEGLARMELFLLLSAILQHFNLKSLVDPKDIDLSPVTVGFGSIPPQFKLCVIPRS
Structure (SMILES),AC50,outcome
N#CSCSc1nc2ccccc2s1,10 µM (active),
C#CCOC(=O)[C@@H](C)Oc1ccc(Oc2ncc(Cl)cc2F)cc1,1.6 µM (active),
S=C(S)NCCNC(=S)S.[Mn+2].[S-]C([S-])=NCCN=C([S-])[S-].[Zn+2],,inactive
S=C([S-])NCCNC(=S)[S-].[Mn+2],,inactive
